# Active and inactive are the calls of the source. The rule behind the calls is not given here.
# Biological target: Muscarinic acetylcholine receptor M4 (Homo sapiens) (UniProt P08173)
# Test: human M4 receptor potentiation, selectivity assay for M5 PAM project, CHO cells (AID 651925)
# Sequence of Muscarinic acetylcholine receptor M4 (Homo sapiens) (P08173 whole entry, looked up): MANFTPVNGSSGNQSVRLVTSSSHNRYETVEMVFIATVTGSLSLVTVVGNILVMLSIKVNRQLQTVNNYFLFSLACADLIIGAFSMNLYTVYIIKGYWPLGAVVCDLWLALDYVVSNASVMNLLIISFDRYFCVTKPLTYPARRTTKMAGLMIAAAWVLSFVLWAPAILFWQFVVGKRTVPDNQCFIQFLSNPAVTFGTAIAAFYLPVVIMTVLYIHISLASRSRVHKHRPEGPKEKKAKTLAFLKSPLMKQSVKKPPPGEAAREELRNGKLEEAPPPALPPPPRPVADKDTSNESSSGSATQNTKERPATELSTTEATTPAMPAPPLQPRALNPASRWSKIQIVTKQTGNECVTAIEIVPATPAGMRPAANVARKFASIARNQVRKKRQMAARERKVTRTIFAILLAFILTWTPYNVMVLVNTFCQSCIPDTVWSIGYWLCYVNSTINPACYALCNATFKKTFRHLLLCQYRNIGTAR
smiles,measurement,value
O=C1C(=O)N(CCOc2ccccc2)c2ccc(OC(F)(F)F)cc21,outcome,inactive

# From PubChem BioAssay AID651925 (Vanderbilt Specialized Chemistry Center, 2012)
